Measurements as given in PubChem BioAssay.
A number with no mark means an inactive call. For some of these results: Measured potencies and affinities stand elsewhere. Active and inactive are the calls of the source. Unless noted, how the calls were made is not given here.

Tests used:
[1] = antimalarial activity against Dd2 strain (AID 2302;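 active means growth inhibition above 50% at the single 2 µM test dose, taken to imply half-maximal potency below 2 µM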;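 further: 0% = DMSO untreated growth and 100% = chloroquine plus artemisinin killed control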); conditions: P. falciparum Dd2 in RBCs, LDH growth readout, 72 h; at 2 µM; stronger effect = higher value
[2] = HepG2 cytotoxicity, primary screen, cytotoxicity control for P. falciparum antimalarial project, cell-based, ATP luminescence (AID 2303;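 active means inhibition above 50%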;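 further: 0% = DMSO wells and 100% = digitonin-killed cells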); conditions: HepG2 viability, 24-48 h, at 10 µM, stronger effect = higher value
[3] = molecular target: L-lactate dehydrogenase (Plasmodium falciparum (isolate CDC / Honduras)) (UniProt Q27743); assay: PfLDH activity inhibition – cell lysate, 3D7 strain, counter-screen for P. falciparum growth inhibition project (AID 2304);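 further: 0% = vehicle and 100% = reference inhibitor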; conditions: P. falciparum 3D7 crude extract, LDH APAD/NBT absorbance; at 2 µM; stronger effect = higher value
Sequence of L-lactate dehydrogenase (Plasmodium falciparum (isolate CDC / Honduras)) (Q27743 whole entry, looked up): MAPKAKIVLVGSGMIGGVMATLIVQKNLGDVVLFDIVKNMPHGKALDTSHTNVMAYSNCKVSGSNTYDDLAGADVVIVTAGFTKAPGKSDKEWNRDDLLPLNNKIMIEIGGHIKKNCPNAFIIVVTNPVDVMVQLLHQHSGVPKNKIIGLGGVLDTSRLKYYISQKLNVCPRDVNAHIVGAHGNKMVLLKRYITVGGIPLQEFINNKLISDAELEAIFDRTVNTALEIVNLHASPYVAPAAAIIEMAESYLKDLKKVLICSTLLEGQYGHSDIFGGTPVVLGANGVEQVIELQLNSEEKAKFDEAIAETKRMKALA

[4] = inhibition of 3D7 malaria parasite growth – strain 3D7 (AID 2306);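 further: 0% = DMSO wells and 100% = chloroquine plus artemisinin control wells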; conditions: P. falciparum 3D7 erythrocytic growth, LDH absorbance, 72 h; at 2 µM; stronger effect = higher value
[5] = molecular target: Calcium-dependent protein kinase 1 (Plasmodium falciparum (isolate 3D7)) (UniProt P62344); assay: PfCDPK1 kinase inhibitors, biochemical, TCAMS library (AID 1159585; cut-off not given, nearly all actives have IC50 up to about 0.98 µM;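 further: inhibitors leave more ATP so luminescence rises with inhibition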); conditions: recombinant PfCDPK1, Kinase-Glo ATP depletion luminescence
Sequence of Calcium-dependent protein kinase 1 (Plasmodium falciparum (isolate 3D7)) (P62344 whole entry, looked up): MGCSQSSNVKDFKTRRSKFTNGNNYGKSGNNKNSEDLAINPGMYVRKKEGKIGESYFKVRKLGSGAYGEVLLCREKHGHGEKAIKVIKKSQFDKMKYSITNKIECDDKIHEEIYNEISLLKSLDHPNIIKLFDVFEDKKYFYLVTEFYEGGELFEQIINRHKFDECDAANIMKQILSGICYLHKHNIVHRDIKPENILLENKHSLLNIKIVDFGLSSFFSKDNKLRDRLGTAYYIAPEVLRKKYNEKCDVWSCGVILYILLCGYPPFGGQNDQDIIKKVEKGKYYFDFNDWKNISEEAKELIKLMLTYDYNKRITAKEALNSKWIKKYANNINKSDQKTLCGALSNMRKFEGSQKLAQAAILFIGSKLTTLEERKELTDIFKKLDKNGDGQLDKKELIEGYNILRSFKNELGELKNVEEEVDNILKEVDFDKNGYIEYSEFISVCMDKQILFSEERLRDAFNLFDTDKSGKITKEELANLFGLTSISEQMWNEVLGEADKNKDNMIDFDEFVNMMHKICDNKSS

[6] = molecular target: Plasmodium falciparum protein kinase 6 (PK6, PF3D7_1337100) (UniProt Q8IDW1); assay: PfPK6 kinase inhibitors, biochemical, TCAMS library (AID 1159586); conditions: recombinant PfPK6, Kinase-Glo ATP depletion luminescence
Sequence of Plasmodium falciparum protein kinase 6 (PK6, PF3D7_1337100) (Q8IDW1 1-305): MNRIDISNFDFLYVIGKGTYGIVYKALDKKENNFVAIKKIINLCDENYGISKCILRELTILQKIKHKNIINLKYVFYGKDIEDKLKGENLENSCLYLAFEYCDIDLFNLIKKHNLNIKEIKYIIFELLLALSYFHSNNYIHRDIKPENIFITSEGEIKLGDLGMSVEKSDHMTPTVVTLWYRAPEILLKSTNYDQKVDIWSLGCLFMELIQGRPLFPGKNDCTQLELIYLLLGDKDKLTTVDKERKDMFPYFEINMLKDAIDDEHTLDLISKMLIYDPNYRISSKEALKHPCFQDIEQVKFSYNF

[7] = molecular target: Protein kinase 7 (PK7), Plasmodium falciparum 3D7 (PF3D7_0213400) (UniProt Q7YTF7); assay: inhibition of Plasmodium PK7 catalytic activity – biochemical, TCAMS antimalarial set, Kinase-Glo luminescence (AID 1159587); conditions: recombinant PfPK7, Kinase-Glo ATP depletion luminescence
Sequence of Protein kinase 7 (PK7), Plasmodium falciparum 3D7 (PF3D7_0213400) (Q7YTF7 1-343): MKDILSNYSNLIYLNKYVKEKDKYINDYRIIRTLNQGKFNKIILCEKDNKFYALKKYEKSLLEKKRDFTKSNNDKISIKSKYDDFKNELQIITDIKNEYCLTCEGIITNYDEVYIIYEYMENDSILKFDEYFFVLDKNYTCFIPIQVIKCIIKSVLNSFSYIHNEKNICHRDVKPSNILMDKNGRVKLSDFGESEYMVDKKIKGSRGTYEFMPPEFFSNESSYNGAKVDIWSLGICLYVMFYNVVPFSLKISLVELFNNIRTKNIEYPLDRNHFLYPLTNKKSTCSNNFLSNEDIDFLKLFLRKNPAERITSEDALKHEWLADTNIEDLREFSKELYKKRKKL

[8] = molecular target: Calcium-dependent protein kinase 4 (Plasmodium falciparum (isolate 3D7)) (UniProt Q8IBS5); assay: PfCDPK4 kinase inhibitors, biochemical, TCAMS library (AID 1159588; cut-off not given, nearly all actives have IC50 up to about 0.91 µM); conditions: recombinant PfCDPK4, Kinase-Glo ATP depletion luminescence
Sequence of Calcium-dependent protein kinase 4 (Plasmodium falciparum (isolate 3D7)) (Q8IBS5 whole entry, looked up): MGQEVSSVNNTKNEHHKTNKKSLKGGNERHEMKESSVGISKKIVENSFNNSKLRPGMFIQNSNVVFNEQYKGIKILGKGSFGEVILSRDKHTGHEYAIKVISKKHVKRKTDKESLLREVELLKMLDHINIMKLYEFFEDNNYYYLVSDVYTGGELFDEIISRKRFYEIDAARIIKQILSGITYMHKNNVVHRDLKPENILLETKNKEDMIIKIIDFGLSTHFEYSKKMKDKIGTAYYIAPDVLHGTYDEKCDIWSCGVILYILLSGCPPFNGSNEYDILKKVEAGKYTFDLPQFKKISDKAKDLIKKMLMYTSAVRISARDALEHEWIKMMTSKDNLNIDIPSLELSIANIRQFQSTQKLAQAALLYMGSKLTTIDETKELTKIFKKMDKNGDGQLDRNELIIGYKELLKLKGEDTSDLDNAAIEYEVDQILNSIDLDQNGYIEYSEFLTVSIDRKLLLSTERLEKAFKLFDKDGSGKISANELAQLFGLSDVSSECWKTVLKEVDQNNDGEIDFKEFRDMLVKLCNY

CN(C)CCC(O)C=C(c1ccc(Cl)cc1)c1ccc(Cl)cc1 (stereo not given)
growth inhibition [1]: 85% (active)
inhibition [2]: 33%
inhibition [3]: 1%
growth inhibition [4]: 93% (active)
outcome [5]: inactive
outcome [6]: inactive
outcome [7]: inactive
outcome [8]: inactive

CCOc1ccccc1NC(=O)C(Sc1nc(C)cc(C)c1C#N)c1ccccc1 (stereo not given)
growth inhibition [1]: 98% (active)
inhibition [2]: -1%
inhibition [3]: -3%
growth inhibition [4]: 99% (active)
outcome [5]: inactive
outcome [6]: inactive
outcome [7]: inactive
outcome [8]: inactive

COc1ccccc1C1CN(Cc2coc3ccccc3c2=O)Cc2ccccc2O1 (stereo not given)
growth inhibition [1]: 61% (active)
inhibition [2]: 4%
inhibition [3]: 2%
growth inhibition [4]: 87% (active)
outcome [5]: inactive
outcome [6]: inactive
outcome [7]: inactive
outcome [8]: inactive

COc1ccc(CNC(=O)NC2CCN(c3ccnc(Nc4ccc(OC)cc4)n3)C2)cc1 (stereo not given)
growth inhibition [1]: 80% (active)
inhibition [2]: 27%
inhibition [3]: 1%
growth inhibition [4]: 87% (active)
outcome [5]: inactive
outcome [6]: inactive
outcome [7]: inactive
outcome [8]: inactive

COc1cccc(C(=O)N2CCN(Cc3cccc(NC(=O)c4cccs4)c3)CC2)c1
growth inhibition [1]: 95% (active)
inhibition [2]: 6%
inhibition [3]: -2%
growth inhibition [4]: 95% (active)
outcome [5]: inactive
outcome [6]: inactive
outcome [7]: inactive
outcome [8]: inactive

Cc1cc(N[C@@H](CC(C)C)C(=O)NCCc2ccccc2)nc(NCc2ccccc2C)n1
growth inhibition [1]: 74% (active)
inhibition [2]: 17%
inhibition [3]: 0%
growth inhibition [4]: 93% (active)
outcome [5]: inactive
outcome [6]: inactive
outcome [7]: inactive
outcome [8]: inactive

COc1cc(CCNc2nc(NCc3cccc4ccccc34)nc(N3CCC(N)CC3)n2)ccc1O
growth inhibition [1]: 59% (active)
inhibition [2]: 16%
inhibition [3]: 5%
growth inhibition [4]: 100% (active)
outcome [5]: inactive
outcome [6]: inactive
outcome [7]: inactive
outcome [8]: inactive

O=C(NCCCCN1CCN(c2ccc3c(c2)CCC3)CC1)c1ccc(NC(=O)c2ccc(Cl)cc2)cc1
growth inhibition [1]: 35%
inhibition [2]: 38%
inhibition [3]: 2%
growth inhibition [4]: 98% (active)
outcome [5]: inactive
outcome [6]: inactive
outcome [7]: inactive
outcome [8]: inactive

COc1cccc(CNC[C@@H](O)[C@H](Cc2ccccc2)NC(=O)c2cc3c4c(c2)c(C(C)C)cn4CCS(=O)(=O)N3C)c1
growth inhibition [1]: 98% (active)
inhibition [2]: 21%
inhibition [3]: -6%
growth inhibition [4]: 98% (active)
outcome [5]: inactive
outcome [6]: inactive
outcome [7]: inactive
outcome [8]: inactive

COc1ccc(-n2nc(C)c3c2NC(=O)CC3c2ccccc2OCc2ccc(F)cc2)cc1 (stereo not given)
growth inhibition [1]: 65% (active)
inhibition [2]: 53% (active)
inhibition [3]: 7%
growth inhibition [4]: 93% (active)
outcome [5]: inactive
outcome [6]: inactive
outcome [7]: inactive
outcome [8]: inactive

N#Cc1ccc(-c2ccc(C(=O)NCCCCN3CCC(c4cc(Br)c5c(c4OCC(N)=O)CCCC5)CC3)cc2)cc1
growth inhibition [1]: 89% (active)
inhibition [2]: 23%
inhibition [3]: 6%
growth inhibition [4]: 100% (active)
outcome [5]: inactive
outcome [6]: inactive
outcome [7]: inactive
outcome [8]: inactive

COc1cccc(CN2CCN(C(c3ccccc3)c3ccccc3)CC2)c1O
growth inhibition [1]: 98% (active)
inhibition [2]: 6%
inhibition [3]: 2%
growth inhibition [4]: 99% (active)
outcome [5]: inactive
outcome [6]: inactive
outcome [7]: inactive
outcome [8]: inactive

COc1cccc(-c2cc3nc4c(c(NCCCn5ccnc5)n3n2)CCCC4)c1
growth inhibition [1]: 66% (active)
inhibition [2]: 10%
inhibition [3]: -2%
growth inhibition [4]: 100% (active)
outcome [5]: inactive
outcome [6]: inactive
outcome [7]: inactive
outcome [8]: inactive

O=C(NC1CCC1)C1CCN(C(c2ccc(Cl)cc2)c2ccc(Cl)cc2)CC1
growth inhibition [1]: 70% (active)
inhibition [2]: 6%
inhibition [3]: 8%
growth inhibition [4]: 95% (active)
outcome [5]: inactive
outcome [6]: inactive
outcome [7]: inactive
outcome [8]: inactive

CCCC[C@H](NC(=O)OC(C)(C)C)C(=O)Nc1ccc(Cc2ccc(NC(=O)[C@H](CCCC)NC(=O)OC(C)(C)C)cc2)cc1
growth inhibition [1]: 71% (active)
inhibition [2]: 5%
inhibition [3]: 3%
growth inhibition [4]: 95% (active)
outcome [5]: inactive
outcome [6]: inactive
outcome [7]: inactive
outcome [8]: inactive

Fc1ccccc1C=NNc1ccnc2ccccc12
growth inhibition [1]: 26%
inhibition [2]: 8%
inhibition [3]: 0%
growth inhibition [4]: 94% (active)
outcome [5]: inactive
outcome [6]: inactive
outcome [7]: inactive
outcome [8]: inactive

CC(=Nc1ccc(Cl)c(Cl)c1)N(C)C
growth inhibition [1]: 0%
inhibition [2]: -6%
inhibition [3]: 2%
growth inhibition [4]: 98% (active)
outcome [5]: inactive
outcome [6]: inactive
outcome [7]: inactive
outcome [8]: inactive

Clc1ccc2c(NN=Cc3ccco3)ccnc2c1
growth inhibition [1]: 96% (active)
inhibition [2]: 3%
inhibition [3]: -4%
growth inhibition [4]: 100% (active)
outcome [5]: inactive
outcome [6]: inactive
outcome [7]: inactive
outcome [8]: inactive

COc1cc(NC(=O)c2cc([N+](=O)[O-])ccc2NC(=O)CNC2CCCC(C)C2C)cc(OC)c1 (stereo not given)
growth inhibition [1]: 80% (active)
inhibition [2]: 21%
inhibition [3]: 4%
growth inhibition [4]: 97% (active)
outcome [5]: inactive
outcome [6]: inactive
outcome [7]: inactive
outcome [8]: inactive

Cc1cc(F)ccc1Nc1nc(N(C)c2ccccc2)c2cc(OCCCN(C)C)ccc2n1
growth inhibition [1]: 49%
inhibition [2]: 31%
inhibition [3]: 4%
growth inhibition [4]: 100% (active)
outcome [5]: inactive
outcome [6]: inactive
outcome [7]: inactive
outcome [8]: inactive
